Many of the other results were omitted from the sample, so hits are more common in it than they were.
Shiga toxin inh = blocks Shiga toxin action in Vero cells; Vero cells, Shiga toxin protein synthesis inhibition reporter; inhibition, % at 38.7 µM; 9.2% of 290,000 active; AID 2315; in the data active = inhibition mostly above about 28%, no sharp cut-off; inactive = mostly below about 43%; note: 0% is about no effect
LmPK inhibitor = inhibitors of Leishmania mexicana pyruvate kinase | purified LmPK, Kinase-Glo ATP luminescence, 1 h | Q27686 | Potency, µM (titrated, usually from 57.5 µM), without a hit: at the highest dose activity change, negative = inhibition, usual class: inhibitors | 0.37% of 290,000 active; note: potency is the fitted concentration of half-maximal effect; % is set by controls: 0 for no effect and ±100 for the full control effect
Target sequence (Q27686 whole entry, looked up): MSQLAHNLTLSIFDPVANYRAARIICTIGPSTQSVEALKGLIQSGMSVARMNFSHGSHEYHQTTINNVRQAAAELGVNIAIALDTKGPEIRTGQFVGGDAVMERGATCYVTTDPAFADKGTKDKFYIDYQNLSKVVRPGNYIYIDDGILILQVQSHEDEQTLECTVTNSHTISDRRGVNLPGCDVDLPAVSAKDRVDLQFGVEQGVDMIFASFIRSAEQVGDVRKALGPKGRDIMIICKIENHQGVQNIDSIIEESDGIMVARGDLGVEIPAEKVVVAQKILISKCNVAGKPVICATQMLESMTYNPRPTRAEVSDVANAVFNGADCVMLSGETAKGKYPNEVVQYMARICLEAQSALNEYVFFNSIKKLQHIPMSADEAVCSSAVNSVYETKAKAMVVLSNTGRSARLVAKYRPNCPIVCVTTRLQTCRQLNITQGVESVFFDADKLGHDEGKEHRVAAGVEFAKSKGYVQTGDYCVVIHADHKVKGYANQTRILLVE
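Kinase-Glo luminescence read after 1 h RT reaction of 0.1 nM LmPK with 0.5 mM PEP and 0.1 mM ADP. Activity scaled between uninhibited and enzyme-free controls.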
RE007 growth inh = less growth of the S. pombe RE007 Vpr strain; AID 651644; S. pombe RE007 Vpr strain, BacTiter-Glo ATP luminescence, 24 h; Potency, µM (series often up to 92.2 µM), inactives show top-dose activity change, negative = less growth, hits mostly inhibitors; 0.21% of 360,000 active; active = well fitted falling curve with a large enough effect; inconclusive = small, poorly fitted or top-dose-only effect; inactive = no such curve, though single readings can be large or run the other way; note: potency is the fitted concentration of half-maximal effect; % is set by controls: 0 for no effect and ±100 for the full control effect; nearly all actives have a fitted effect of over 50% in size
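Fission yeast strain RE007, carrying one chromosomally integrated HIV-1 vpr copy, was seeded at OD 0.01 in PMG+AL medium with 23 nL pinned compound. After 24 h at 30 °C and 99% humidity, viability was read by BacTiter-Glo luminescence.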
Cycloheximide cs = affects cycloheximide protein synthesis inhibition readout, counter-screen. max response, %. 12% of 300,000 active. cell reporter, cycloheximide protein synthesis inhibition counterscreen. AID 2314; in the data active = max response mostly above about 13%, no sharp cut-off; inactive = mostly below about 14%; note: read at 38.3 µM for the half of the compounds with a filed dose; 0% is about no effect
Giardia FBPA inh = inhibitors of Giardia lamblia fructose-1,6-bisphosphate aldolase. A8B2U2. purified Giardia FBPA. Potency, µM (top dose mostly 59.6 µM), without a hit: at the top dose activity, negative = inhibition, actives largely listed as inhibitors. 0.71% of 290,000 active. AID 2451; note: potency is the fitted concentration of half-maximal effect; % is set by controls: 0 for no effect and ±100 for the full control effect; nearly all actives have a fitted effect of over 55% in size
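40 nM FBPA preincubated 10 min at RT with compound (up to 57.5 uM final), then substrate plus GAPDH/TPI/NAD/arsenate coupling and diaphorase/resazurin added. Fluorescence read after 20 min at RT, 525/598 nm.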
Tb PYK inh = T. brucei pyruvate kinase inhibition; Q57TT1; TbPYK enzyme, Kinase-Glo Plus ATP luminescence, 45 min; Potency, µM (titrated, usually from 76.8 µM), for the others: at the highest dose activity, negative = inhibition, most hits filed as inhibitors; 0.12% of 410,000 active; AID 624173; note: potency is the fitted concentration of half-maximal effect; % is set by controls: 0 for no effect and ±100 for the full control effect; nearly all actives have a fitted effect of over 50% in size
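Enzyme and substrate buffer are dispensed first and compound is pin-transferred. ADP at 130 uM final then starts the reaction, which runs 45 min at room temperature. Detection reagent is added for 10 min before luminescence is imaged.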
Starred values were filed as active, the others as inactive; u = inconclusive; x = no result given; + = active, no number; [ ] = another dose, or the depositor's remark. Unless noted, calls come from the whole dose curve; as a rule, active = well fitted curve in the direction sought with a large enough effect; inconclusive = small, poorly fitted or top-dose-only effect, or another doubt; inactive = no such curve, though single readings can be large; an effect the other way counts as inactive or inconclusive.

SMILES	Shiga toxin inh	LmPK inhibitor	RE007 growth inh	Cycloheximide cs	Giardia FBPA inh	Tb PYK inh
Cc1cc(NC(=O)/C=C/c2ccco2)ccc1NC(=O)c1ccccc1	53*	3%	9%	29*	2%	-3%
Cc1nc(Nc2ccc(C(=O)O)cc2)sc1-c1ccccc1	84*	2%	7%	53*	8%	-4%
O=S(=O)(c1ccc(-c2csc(-c3cccnc3)n2)cc1)N1CCOCC1	-2	2%	-5%	11	1%	0%
Clc1ccccc1-c1cc(NCc2ccccc2)ncn1	x	x	x	x	-3%	x
CCOC(=O)Cn1c(=O)n(CC2CCCO2)c2nc(-c3ccccc3)nc(C(N)=O)c21 (configuration not stated)	x	x	x	x	x	-1%
COc1ccc(OCC(=O)c2c[nH]c3ccccc23)cc1	54*	-1%	-2%	45*	3%	-18%
Fc1ccc(NC(=S)N2N=CCC2c2ccccc2)cc1 (configuration not stated)	61*	2%	-11%[3.69 µM]	80*	-20%	x
Cc1ccc(NC(=O)CSc2ncc(-c3ccccc3)n2C(=O)c2ccccc2)cc1	100*	1%	1%	28*	0%	8%
COc1ccc(C(=O)C(OC(=O)c2ccccc2Cl)c2ccccc2)cc1 (configuration not stated)	83*	2%	u	28*	1%	3%
COCCn1c(SCc2ccccc2F)nc2c([nH]c3ccccc32)c1=O	x	x	x	x	x	-3%
O=C(Nc1ccc(N2C(=O)C3CCCCC3C2=O)cc1Cl)c1cccs1 (configuration not stated)	31	6%	16%	18*	-1%	-1%
Cc1ccc(/C=N/c2sc3c(c2C#N)CCC3)o1	2	-27%	23%	1	-7%	-12%
Cc1c(C(=O)Nc2nc3ccccc3[nH]2)cccc1[N+](=O)[O-]	28	-1%	0%	15*	-16%	-14%
CC(=O)Nc1nc2cc(N)ccc2s1	x	x	-3%	x	x	-7%
CCOCC(=O)Nc1nc2ccc(C)cc2s1	85*	-27%	u	43*	1%	0%
CCOc1cc(/C=N/NC(=O)c2ccccn2)ccc1OC(=O)c1cccs1	43*	0%	-11%	28*	-1%	-6%
Cc1ccc2occ(C(=O)c3ccco3)c(=O)c2c1	48*	-12%	-7%	18	0%	3%
NC(=O)c1sc2nc(-c3cccnc3)ccc2c1N	32*	-1%	-8%	22*	-1%	-8%
CC1CC1C(=O)OCC(=O)Nc1ccc(N=Nc2ccccc2)cc1 (configuration not stated)	93*	-2%	14%	55*	6%	3%
Cc1ccc(NC(=O)c2cc(-c3ccc(C)o3)nc3ccccc23)cc1	-3	0%	25µM*	-1	-4%	u
Cn1c(=O)c2c(SCC(=O)N3CCc4ccccc43)nc(-c3ccccc3Cl)nc2n(C)c1=O	x	x	x	x	x	-5%
Cc1ccccc1-c1ccnc2c(-c3ccc(F)cc3)c(C)nn12	x	x	x	x	x	-15%
O=C(CN1CCSc2ccccc21)NCCCc1ccccc1	86*	0%	1%	37*	0%	-2%
CCn1cnc2cc(NCc3cccs3)ccc21	188*	0%	-12%	31*	-9%	-4%
COc1ccc(OCc2cccc(C(=O)Nc3cc(C)on3)c2)cc1	+	-6%	-5%	91*	-1%	-16%
SMILES	Shiga toxin inh	LmPK inhibitor	RE007 growth inh	Cycloheximide cs	Giardia FBPA inh	Tb PYK inh
Cc1ccc(-c2ccc(=O)n(CC(=O)NCCc3ccccc3)n2)cc1	x	x	x	x	x	3%
CCn1cc(C2=NOC(C(=O)Nc3ccc4c(c3)OCO4)C2)c(C)n1 (configuration not stated)	12	1%	-1%	9	8%[12.9 µM]	-4%
C[C@@H]1NC(=O)[C@@H](C)COC(=O)[C@H](C)NC(=O)[C@@H](C)COC1=O	x	x	x	x	0%[12.9 µM]	x
CCOc1ccc(NCC(=O)c2ccc(C)cc2)cc1	63*	4%	6%	16*	-11%	4%
CCOc1cccc(CC(=O)NCc2ccc3c(c2)CCN3C(=O)c2cccc(C)c2)c1OCC	x	x	x	x	x	3%
O=C(Cn1c(=O)nc(-c2ccccc2)c2cc(Cl)ccc21)N1CCN(c2ccccc2F)CC1	x	x	x	x	x	-4%
O=C1c2ccccc2S(=O)(=O)N1CC1CC(c2ccc(Cl)cc2)=NO1 (configuration not stated)	66*	3%	-21%	61*	1%	4%
CC(=O)c1c(CC(=O)O)[nH]n(-c2nc3ccccc3s2)c1=O	24	u	u	21	-16%	-14%
COc1cc(SC)ccc1C(=O)NCc1ccc(C)cc1	31	5%	-16%	16*	0%	6%
CC(C)=CC(=O)NCCc1ccccc1	93*	-23%	6%	45*	10%	0%
CCc1cc(C(=O)O)c(NC(=O)/C=C/c2ccc(OC)cc2)s1	37	-3%	-8%	32*	-3%	-17%
COc1ccc(-c2[nH]c(-c3ccccc3)nc2SCC(=O)Nc2ccc3c(c2)OCCO3)cc1	x	x	x	x	x	-21%
O=c1n(Cc2ccccc2)nc2n1-c1ccccc1SC2	49*	-7%	-20%	28*	5%	-1%
CCCNS(=O)(=O)c1ccc2nc(NC(=O)c3ccc(F)cc3)sc2c1	x	x	x	x	x	1µM*
Cc1ccc(C(=O)c2ccccc2C(=O)O)c(O)c1	-13	1%	6%	-4	8%	-7%
CC1(C)N=C(c2ccc(F)cc2)C(=O)N1CC(=O)Nc1ccccc1Cl	x	x	x	x	x	-4%
O=C1CCCc2cc(S(=O)(=O)N3CCCC(C(=O)NCc4ccccc4Cl)C3)ccc2N1 (configuration not stated)	x	x	x	x	x	-14%
Cc1ccc(-n2c(=O)c3c(C)c(C(=O)N(C)C)sc3n(CC(=O)C(C)(C)C)c2=O)cc1C	x	x	x	x	x	0%
COc1cccc(/C=N/NC(=O)CNC(=O)CCc2ccccc2)c1O	66*	0%	4%	30*	20%	-2%
O=C(Nc1ccc2c(c1)CCCN2C(=O)c1cccs1)c1c(F)cccc1Cl	-2	3%	5%	-3	-7%	-7%
CN(Cc1ccccn1)C(=O)c1cc(COc2ccc(F)c(F)c2)on1	x	x	5%	x	x	-3%
CSc1nsc(SCC(=O)Nc2nncs2)n1	16	2%	1%	-5	-3%	1%
CCc1cccc(C)c1NC(=O)CCCn1c(C)c2cnn(-c3ccccc3)c(=O)c2c1C	x	x	x	x	x	3%

Bioassay records deposited in PubChem by National Center for Advancing Translational Sciences (NCATS).
